D1 ag = agonists of human D1 dopamine receptor. P21728. HEK293 T-REx D1 cells, calcium flux, agonist mode. activation, % at 2 µM. 360,000 tested, 1% active. AID 504660; also: 0% is about no effect
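Inducible HEK293 T-REx D1 cells, force-coupled to calcium signalling, were plated at 4000 cells/well with tetracycline and held overnight at 30 C. After no-wash calcium dye loading, compound-evoked calcium rise over 180 s flagged agonists.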
TRHR agonist = activates the human TRH receptor; activation, % at 2 µM; AID 493084; 360,000 tested, 0.18% active; TRHR cells, calcium flux fluo-8, FDSS agonist mode; P34981; also: 0% is about no effect
Target sequence (P34981 whole entry, looked up): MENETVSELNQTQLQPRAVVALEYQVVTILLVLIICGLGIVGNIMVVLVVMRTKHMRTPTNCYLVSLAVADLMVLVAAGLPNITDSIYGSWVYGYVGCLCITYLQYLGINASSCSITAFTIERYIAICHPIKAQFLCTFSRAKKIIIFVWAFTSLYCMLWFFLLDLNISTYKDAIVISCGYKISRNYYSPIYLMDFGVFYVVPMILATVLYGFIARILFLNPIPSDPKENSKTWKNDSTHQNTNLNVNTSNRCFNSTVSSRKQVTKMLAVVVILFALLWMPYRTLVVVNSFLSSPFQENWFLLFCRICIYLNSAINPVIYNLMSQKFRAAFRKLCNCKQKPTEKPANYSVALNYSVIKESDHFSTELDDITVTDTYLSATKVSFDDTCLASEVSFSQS
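In this calcium-flux screen, cells bearing human TRHR are dye-loaded with fluo-8, baselined for 10 cycles, then exposed to library compounds; positive kinetic calcium responses during the agonist phase mark hits, with TRH as control.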
TRHR enhancer = TRH receptor (human) allosteric enhancement. P34981. TRHR cells, fluo-8 calcium fluorescence, EC20 TRH enhancement. enhancement, % at 2 µM. 360,000 tested, 0.66% active; in the data active = enhancement above about 30%; also: 0% is about no effect
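TRHR-expressing cells loaded with fluo-8 calcium dye were read kinetically (ex 480/em 530) during compound addition, then stimulated with an EC20 of TRH (10 nM final). Enhancement of the Gq-mediated intracellular calcium response was scored.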
D1 antagonist = antagonists of human D1 dopamine receptor; P21728; HEK293 TREx D1 cells, calcium flux, dopamine EC80; hits give low values; activity change, negative = inhibition, % at 10 µM; 360,000 tested, 3.2% active; AID 504652; in the data active = activity change below about -30%; also: % is scaled to controls: 0 for no effect and ±100 for the full control effect
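Antagonism measured as reduced calcium response to an EC80 dopamine addition following 180 s compound pre-read; cells were inducible HEK293 Trex D1 plated overnight at 30 C, read kinetically at 1 cycle/sec.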
D1 potentiator = enhances dopamine response at the human D1 receptor; HEK293 TREx D1 cells, calcium flux, dopamine EC20 potentiation; potentiation, % at 10 µM; 360,000 tested, 0.036% active; AID 504651; in the data active = potentiation above about 30%; also: 0% is about no effect
Active calls of the source: *; . = no result shown. A selection: hits, their analogues and other compounds. The true share with any hit is near 4.6%. Rule as the data show it, unless noted: active = activation above about 30%; inactive = the rest.

SMILES	D1 ag	TRHR agonist	TRHR enhancer	D1 antagonist	D1 potentiator
COc1ccc(C)cc1NC(=O)C(OC(=O)CNC(=O)c1ccccc1)c1ccccc1 (stereo not given)	4	-1	-1	18	-6
CC(NC(=O)C1CCCN(S(=O)(=O)c2cccs2)C1)c1ccccc1 (stereo not given)	30*	0	7	-26	-1
CCn1c(O)c(N=NC(=O)C2C(=O)NCC2c2ccccc2)c2ccccc21 (stereo not given)	1	-1	-6	-80*	-2
CCOC(=O)c1ccc(NC(=S)N2CCCC(C)C2)cc1 (stereo not given)	0	0	5	.	-4
O=C(Nc1ccc(-c2nc3cc(NC(=O)c4ccc(Cl)cc4)ccc3o2)cc1)c1ccc(Cl)cc1	2	0	1	5	-2
COc1ccc(-c2sc(NC(C)=O)nc2-c2ccccc2)cc1	0	0	-1	-17	-11
C/C(=N\NC(=O)c1nnn(-c2nonc2N)c1CN(C)c1ccccc1)c1cccc(O)c1	16	-1	28	-39*	-15
Cc1ccc2[nH]c(=O)c3cc(C(=O)NCCCN4CCC(C)CC4)sc3c2c1	0	0	29	5	4
CCc1ccccc1N(CC)C(=O)c1cc2c(s1)-c1ccccc1OC2	9	1	10	18	-1
COC(=O)c1ccc(N(CC(=O)NC2CCCC2)C(=O)CNC(=O)c2cccs2)cc1	1	0	4	21	30*
CCN(CC)c1ccc2nc3c(=O)n(C)c(=O)n(C)c3nc2c1	144*	68*	4	-18	3
Cc1ccc(S(=O)(=O)/N=C2/NC(=O)/C(=C/c3cccnc3)S2)cc1	3	0	6	-35*	2
COc1cccc(CNC(=O)c2nnc(Cc3ccc(Cl)cc3)o2)c1	-1	-1	4	-1	-1
COc1ccc(C2CC(c3ccccc3)=NN2C(=O)COC(=O)c2cccnc2)cc1 (stereo not given)	4	-1	37*	-6	-5
O=C1Nc2ccccc2/C1=C/c1ccccc1Cl	0	0	-2	-10	-9
CCCOc1ccccc1C1Oc2nc(SC)nnc2-c2ccccc2N1C(C)=O (stereo not given)	1	-1	-1	-6	1
O=C(c1ccc(NS(=O)(=O)c2ccccc2)cc1)N1CCCC1	2	0	1	-20	-1
CN(C(=O)COC(=O)c1cccnc1Nc1ccccc1F)C1CCS(=O)(=O)C1 (stereo not given)	0	-2	-2	-31*	-2
Cc1cnc(NC(=O)c2c(-c3ccccc3)noc2C)s1	-1	0	-1	-34*	-6
CC/C(=N\NC(=O)c1ccncc1)C12CC3CC(CC(C3)C1)C2	1	0	-8	-4	4
FC(F)(F)COc1cc(-c2nnc(SCc3ccccc3)n2Cc2ccco2)cc(OCC(F)(F)F)n1	32*	3	-5	-1	-4
CCCCn1c(NC(=O)c2ccccc2)c(C#N)c2nc3ccccc3nc21	35*	11	-11	-4	-1
CCc1nc(SCC(=O)Nc2cccc3ccccc23)[nH]c(=O)c1C	0	0	-6	-18	-8
COc1ccccc1NC(=O)OCC#CCOC(=O)Nc1ccccc1OC	23	-1	2	-58*	-4
CCCc1nnc(NC(=O)c2cc(=O)c3cc(Cl)ccc3o2)s1	0	0	0	-1	0
SMILES	D1 ag	TRHR agonist	TRHR enhancer	D1 antagonist	D1 potentiator
COc1ccc(Nc2oc(-c3cccs3)nc2C#N)cc1	2	-1	-6	-43*	-10
Cc1nn(-c2ccc(F)cc2)c(-n2cccc2)c1C(=O)NCCCN1CCN(c2cccc(Cl)c2)CC1	6	0	2	-33*	-4
O=C(Nc1ccc(NC(=O)c2cc3ccccc3o2)cc1)c1ccc2c(c1)OCCO2	3	-1	3	-43*	1
COCCNC(=O)c1ccc(-n2c(-c3ccccc3)cc3c2CCCCC3)cc1	39*	0	0	-18	-5
CCOC(=O)c1cnc(NCc2ccccc2OC)c2ccccc12	2	0	3	10	-1
COc1ccc(CCn2cc(C#N)c(=O)[nH]c2=O)cc1OC	0	1	38*	20	-3
Cc1nc(=O)c(-c2ccccc2)c(C)n1CCO	1	0	-1	-37*	-4
CC(C)c1ccc(OCc2ccc(C(=O)N(C)C)o2)cc1	10	0	0	-32*	-3
CCOC(=O)c1noc2ncn(CC(=O)O)c(=O)c12	3	0	5	5	0
CC(O)c1nc2ccccc2n1CCOc1ccccc1 (stereo not given)	43*	-1	15	-46*	1
COc1cc2c(cc1OC)C(c1cccs1)N(C(=O)c1cccnc1)CC2 (stereo not given)	0	0	1	-9	-5
CSCc1ccc(C(=O)NCCSc2ccc(Br)cc2)cc1	5	-1	-3	-37*	-12
Cc1cccc(NC(=O)CSc2nc3c([nH]c4ccccc43)c(=O)n2-c2ccc(F)cc2)c1C	2	-1	3	-33*	1
COc1cccc(CN(Cc2ccco2)C(c2ccc(F)cc2)c2nnnn2C(C)(C)C)c1 (stereo not given)	23	-1	-4	-34*	-13
CCOC(=O)c1c(C)c(-c2ccccc2)n(CC(=O)NC2CCCCC2)c1C	0	0	7	-13	-3
Cc1cc2[nH]c(=S)[nH]c2cc1C	2	0	-3	-16	2
CCn1cc(CN2CCC(n3nccc3NC(=O)C3CCCC3)CC2)cn1	1	0	0	-52*	-3
CC1=NN(c2ccccc2)C(=O)/C1=C\c1ccc(Br)s1	2	0	9	5	4
CCC(=O)c1ccc(OCC(O)Cn2nnc3ccccc32)cc1 (stereo not given)	3	0	3	24	-2
Cc1[nH]c(C)c(S(=O)(=O)N(Cc2ccccc2)C(C)C)c1C(=O)N1CCCC1	1	0	-2	-34*	5
COc1ccc(S(=O)(=O)N2CCN(CC(=O)Nc3cccc(OC)c3)CC2)cc1	0	0	-4	-5	2
CCc1ccc(-n2c(SC(CC)C(=O)N(CC)CC)nc3n[nH]c(C)c3c2=N)cc1 (stereo not given)	3	-1	-1	15	4
